Screening data (PubChem BioAssay)
In the library only some 1.3% were active in any assay of this set; here they are far more common.
Akt phos inh = HTS Assay for Inhibitors of Akt Phophorylation: Primary Screen; activity change, % for hits at 50 µM; AID 651550, 2012; Neuro2A IGF-stimulated pAkt S473 HTRF, 20 min; hits give low values; actives 0.32% (n = 360,000); in the data active = activity change below about -80%; inconclusive = mostly about -51% to -80%; also: % is scaled to controls: 0 for no effect and ±100 for the full control effect
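Single-point screen (50 µM final compound) in Neuro2A cells stimulated 20 min with 6 nM IGF at 37 deg C. After lysis, Ser473-phosphorylated Akt read by HTRF (ex 330 nm, em 615/665 nm) as the 665/615 ratio.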
gsp antag = qHTS for Antagonists of gsp, the Etiologic Mutation Responsible for Fibrous Dysplasia/McCune-Albright Syndrome: qHTS; gsp-mutant cells, cAMP HTRF, 30 min; actives 0.4% (n = 340,000); Potency, µM (top dose mostly 76.9 µM), inactives show at the highest dose activity change, negative = inhibition, most hits filed as inhibitors; calls by dose curve; cell line not stated here;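 also: intracellular cAMP measured with PDE inhibitor Ro 20-1724 present during compound exposure; potency is read from the fitted curve at half-maximal effect; % is scaled to controls: 0 for no effect and ±100 for the full control effect; nearly all actives have a fitted effect of over 65% in size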
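G418-selected cells were plated in DMEM/10% FBS for 16-24 h at 37C, then treated with compounds plus the PDE inhibitor […] (300 uM solution added) for 30 min at 37C. Intracellular cAMP was measured by HTRF after 30 min lysis at room temperature.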
RXFP1 ag = qHTS Assay for Agonists of the Relaxin Receptor RXFP1; Relaxin receptor 1 (Homo sapiens), Q9HBX9; Potency, µM (highest dose often 57.5 µM), for the others: top-dose activation, most hits filed as activators; actives 0.3% (n = 370,000); HEK293T-RXFP1 cAMP TR-FRET, 30 min; response scale: percent of porcine relaxin response, buffer zero; AID 2676, 2010; active = well fitted activation curve with a large enough effect; inconclusive = small, poorly fitted or top-dose-only effect; also: potency is read from the fitted curve at half-maximal effect; % is scaled to controls: 0 for no effect and ±100 for the full control effect; nearly all actives have a fitted effect of over 60% in size
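Agonist response is measured as cAMP accumulation in an RXFP1-transfected HEK293T line under PDE4 inhibition. Values are scaled between buffer-only and 29 nM porcine relaxin, and EC50s come from standard Hill equation fits.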
gsp ag = qHTS for Agonist of gsp, the Etiologic Mutation Responsible for Fibrous Dysplasia/McCune-Albright Syndrome: qHTS; gsp mutant cells, cAMP HTRF, 30 min; Potency, µM (top dose mostly 76.9 µM), for the others: at the highest dose activation (cAMP increase), actives largely listed as activators; actives 0.13% (n = 340,000); active = well fitted activation curve with a large enough effect; inconclusive = small, poorly fitted or top-dose-only effect, or another doubt; inactive = no such curve, though single readings can be large or run the other way; cell line not stated here;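 also: phosphodiesterase inhibitor Ro 20-1724 added with compounds to block cAMP breakdown; potency is read from the fitted curve at half-maximal effect; nearly all actives have a fitted effect of over 60% in size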
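Cells in DMEM/10% FBS with G418 were pretreated with compounds in DMSO plus […] (300 uM stock) for 30 min at 37C. cAMP was measured by HTRF (cAMP-d2 plus anti-cAMP antibody-K) after 30 min at room temperature.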
TSHR antag = Antagonists of the Thyroid Stimulating Hormone Receptor: HTS campaign. Thyrotropin receptor (Homo sapiens), P16473. TSHR-expressing cells, TSH-stimulated cAMP HTRF, 2 h; hits give low values. activity change, negative = inhibition, % at 11.5 µM. actives 0.2% (n = 330,000). AID 504810, 2011;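 active = activity change below a set negative limit, meaning inhibition stronger than a set level, cut at about -70% in these data; inconclusive = activity change between two set negative limits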; also: % is scaled to controls: 0 for no effect and ±100 for the full control effect
Target sequence (P16473 whole entry, looked up): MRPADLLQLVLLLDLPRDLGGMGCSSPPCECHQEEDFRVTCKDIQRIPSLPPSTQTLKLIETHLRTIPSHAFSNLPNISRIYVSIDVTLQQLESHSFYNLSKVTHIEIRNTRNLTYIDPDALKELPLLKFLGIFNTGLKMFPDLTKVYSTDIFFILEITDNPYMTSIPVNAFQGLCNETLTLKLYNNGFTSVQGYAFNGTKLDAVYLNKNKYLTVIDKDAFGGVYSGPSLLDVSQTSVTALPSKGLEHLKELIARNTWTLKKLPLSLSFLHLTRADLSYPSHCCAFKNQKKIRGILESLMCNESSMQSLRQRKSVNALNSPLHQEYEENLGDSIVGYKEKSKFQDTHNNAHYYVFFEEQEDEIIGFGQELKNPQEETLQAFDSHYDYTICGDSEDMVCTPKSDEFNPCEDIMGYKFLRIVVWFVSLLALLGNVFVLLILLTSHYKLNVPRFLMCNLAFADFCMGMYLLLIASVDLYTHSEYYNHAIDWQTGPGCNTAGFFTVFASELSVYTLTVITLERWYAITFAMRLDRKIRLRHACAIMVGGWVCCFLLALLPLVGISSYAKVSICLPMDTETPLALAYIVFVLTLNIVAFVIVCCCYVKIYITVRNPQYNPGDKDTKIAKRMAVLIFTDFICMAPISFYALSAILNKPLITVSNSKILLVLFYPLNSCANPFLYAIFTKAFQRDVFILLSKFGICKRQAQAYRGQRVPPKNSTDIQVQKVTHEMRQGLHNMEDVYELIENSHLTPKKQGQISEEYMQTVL
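Competitive HTRF cAMP read-out (cryptate anti-cAMP antibody, cAMP-d2; 30 min, room temperature) in freshly harvested TSHR cells. Compounds added before TSH at EC80 (4nM final), followed by 2 hours' incubation at 37 deg C.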
RXFP1 antagonist = qHTS Assay for Antagonists of the Relaxin Receptor RXFP1; activity change, negative = inhibition, % at 57.5 µM; AID 1259400, 2018; actives 0.59% (n = 350,000); HEK293-RXFP1, relaxin-stimulated cAMP HTRF, 30 min; hits give low values;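 active = activity change of -60% or lower, but not beyond a set lower limit; inconclusive = change between -60% and -40%, or beyond the set limit; inactive = change above -40%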; also: % is scaled to controls: 0 for no effect and ±100 for the full control effect
Starred values were filed as active, the others as inactive; i = inactive; ? = inconclusive; . = no result given; [ ] = another dose, or the depositor's remark.

SMILES	Akt phos inh	gsp antag	RXFP1 ag	gsp ag	TSHR antag	RXFP1 antagonist
COc1ccc(NC(=S)NCCc2ccccc2)c(OC)c1	i	6.8%	1.1%	-52.4%	3.0	-6.5
CCc1nc2c(OCCOc3ccc(F)cc3)cccn2c1N(C)C(=O)c1cccs1	i	.	.	.	.	.
O=C(NCC(F)(F)F)c1ccc2sc([C@H]3C[C@H](O)[C@@H](CO)O3)nc2c1	i	.	.	.	.	.
COc1cc(C=C2CCC/C(=C\c3ccc(O)c(OC)c3)C2=O)ccc1O	.	.	.	.	.	-95.2*
CN(C)S(=O)(=O)N1CCN(c2ccnc3cc(Cl)ccc23)CC1	i	?	-1.9%	18.2%	-120.2*	-3.4
COc1cccc(CN(C)C(=O)c2cc(COc3ccc(-n4cncn4)cc3)on2)c1	i	?	-2.6%	21.9%	-15.8	8.6
O=C(NCC(c1ccccc1Cl)N1CCCC1)c1ccc(N2CCCC2=O)cc1 (stereo unspecified)	i	2.7%	0.5%	-7.2%[15.4 µM]	14.2	6.1
O=C(Nc1cccc(S(=O)(=O)N2CCOCC2)c1)c1ccco1	i	7.9%	-1.1%	-57.9%	7.9	-10.3
CC1CN(CCCCOc2cccc(Oc3ccccc3)c2)CC(C)O1 (stereo unspecified)	i	4.3%	2.1%	7.9%[15.4 µM]	0.6	-63.9*
CCN(CC(=O)NCc1ccc(Cl)cc1)C(=O)CSc1ccc(Br)cc1	i	39.8µM*	3.8%	19.5%	6.8	-38.9
CCC(C)NCCCOc1ccc(Cl)cc1C(C)(C)C (stereo unspecified)	i	14.2%	0.1%	0.7%	4.6	8.1
O=C(CCn1c(=S)[nH]c2cc3c(cc2c1=O)OCO3)NCc1ccccc1Cl	i	19.4%	?	23.4%	-6.0	-69.8*
O=C(CCCCCn1c(=S)[nH]c2ccc(N3CCOCC3)cc2c1=O)NCCc1ccccc1	i	?	3.4%	-2.5%[15.4 µM]	22.8	?
CC(CC(=O)N1CCN(c2ccccc2)CC1)S(=O)(=O)c1ccc2c(c1)NC(=O)CO2 (stereo unspecified)	i	50.1µM*	0.9%	?	-14.2	30.1
CN(C(=O)COC(=O)CSc1ccc([N+](=O)[O-])cc1)C1CCS(=O)(=O)C1 (stereo unspecified)	i	-0.9%	-0.2%	7.6%[15.4 µM]	.	-100.5*
CCCCn1c(N)c(N(CC(C)C)C(=O)CCCc2cccs2)c(=O)[nH]c1=O	i	8.8%	2.5%	4.4%[15.4 µM]	6.6	4.6
Cc1ccccc1OCC(=O)NNC(=O)c1ccc(-c2ccccc2)cc1	-82.6%*	13.1%	0.6%	-15.4%	-5.2	-7.0
c1ccc(Sc2ccccn2)cc1	i	11.4%	.	-3.1%[15.4 µM]	.	-7.4
COc1ccc(CNC(=O)CSc2nnc(NC(=O)c3ccccc3F)s2)cc1	i	2.8%	?	-8.9%[15.4 µM]	0.6	-1.9
COC(=O)[C@H](C)NC(=O)NCc1ccc(F)cc1	-81.8%*	14.2%	-0.6%	-17.7%	13.7	-14.0
N#Cc1c(N)nc(SCC(=O)NCCc2ccccc2)c(C#N)c1-c1cccs1	-89.4%*	-0.2%	?	?	-0.7	9.8
N#Cc1ccccc1S(=O)(=O)N1CCC(C(=O)Nc2cccc(C(=O)NC3CC3)c2)CC1	i	1.4%	-0.7%	15.8%	1.7	-17.1
O=[N+]([O-])c1ccc(O)c(Nc2ncnc3ccccc23)c1	i	-6.2%	3.7%	?	8.6	0.4
Nc1nnc(SCC(=O)Nc2cc(S(=O)(=O)N3CCOCC3)ccc2N2CCCC2)s1	i	9.1%	9.1%	20.1%	18.3	7.1
CCS(=O)(=O)c1nc(S(=O)(=O)c2ccc(Cl)cc2)c(N2CCCC2)s1	.	-14.9%	?	12.6µM*	23.7	-4.0
SMILES	Akt phos inh	gsp antag	RXFP1 ag	gsp ag	TSHR antag	RXFP1 antagonist
c1ccc(-c2csc(-c3ccncc3)n2)cc1	i	-0.5%	5.8%	7.6%[15.4 µM]	-15.5	-11.1
O=C(OCC(=O)N1CCN(c2ccccc2)CC1)c1cnc(Cl)c(Cl)c1	.	.	-1.7%	.	-18.6	.
O=C(c1cc(O)c(O)c(O)c1)c1ccc(O)c(O)c1O	.	.	.	.	.	-13.9
CCn1c(SCC(=O)N2CCCC2)nc2c1c(=O)n(C)c(=O)n2C	i	15.3%	16.3%	8.91µM*	-5.0	-4.8
Cc1nn(-c2cccc(Cl)c2)c2c1C(c1ccncc1)C(C#N)=C(N)O2 (stereo unspecified)	i	39.8µM*	-0.1%	-0.6%	-13.7	-7.2
CC(=O)Nc1ccc(S(=O)(=O)Nc2c(NC3CCCCC3)c3ccccc3oc2=O)cc1	i	-27.4%	1.5%	-0.3%	-89.2*	1.1
CC(C)C(=O)N(c1ccc2oc(=O)sc2c1)S(=O)(=O)c1cccs1	i	-16.8%	0.0%	15.9%	-12.9	-25.8
O=C(CCS(=O)(=O)c1ccccc1)Nc1nc2cc3c(cc2s1)OCO3	i	50.1µM*	0.2%	-2.9%	2.1	-5.4
Brc1ccsc1-c1csc(-c2ccncc2)n1	i	-2.8%	17.6%	17.8µM*	-1.7	-2.8
COc1ccc(NC(=O)c2ccc(Cl)nc2)cc1S(=O)(=O)N1CCCCC1	i	31.6µM*	-0.4%	-1.2%[15.4 µM]	0.2	9.2
CCOc1ccccc1Cn1c(=O)sc2ccccc21	i	?	-0.8%	-3.3%[15.4 µM]	-5.6	-86.9*
S=C(Nc1ccc(Cl)c(Cl)c1)NC1CCN(Cc2ccccc2)CC1	i	-2.7%	-0.2%	-22.4%	-9.4	-60.8*
O=C1CC(N2CCN(c3ccc(Cl)c(Cl)c3)CC2)C(=O)N1 (stereo unspecified)	-119.7%*	-4.1%	-0.2%	-22.4%	2.0	-1.3
N#C/C(=C\c1ccc[nH]1)C(=O)Nc1ccccc1F	i	-3.6%	-0.5%	?	9.0	10.3
CCN(CC)c1ccc(N=Cc2ccc([N+](=O)[O-])o2)cc1	i	?	-4.7%	-21.0%	-13.8	-67.3*
O=C(Nc1cccc2c1CCCC2)c1cc(C2CCCCN2C(=O)CCCc2ccccc2)on1 (stereo unspecified)	i	.	.	.	.	.
C[C@@H]1C[C@H]2[C@@H]3CCC4=CC(=O)C=C[C@]4(C)[C@@]3(F)[C@@H](O)C[C@]2(C)[C@@]1(O)C(=O)COC(=O)c1ccncc1	.	.	.	.	.	-11.1
